# Measurements: PubChem BioAssay
# For some of these results: Measured potencies and affinities stand elsewhere. Activity calls are given as the source filed them.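 The calls were made as follows, unless noted: active = primary screen hit whose fluorescence ratio, in both repeats, exceeds the weak agonist control mean by 3 SD; inactive = the rest.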
# How the values were obtained:
# [1] = system: TRPC4 beta (transient receptor potential cation channel C4), mouse; assay: activators of mouse TRPC4 channel, confirmation, cell-based, Fluo4 calcium, HEK293 TRPC4beta/mu-opioid, duplicates, 10 µM (AID 2426;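 active = fluorescence ratio normalized to control raised more than 50% in primary screen plus both repeat runs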); details: Fluo4 calcium fluorescence, at 10 µM; hits give high values
# [2] = system: transient receptor potential cation channel C4 beta (TRPC4), mouse; assay: activators of mouse TRPC4 channel, confirmation, cell-based, second round, Fluo4, HEK293 TRPC4beta/mu-opioid, 1 µM (AID 2461;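 active = primary screen active and over 50% activation in each of two duplicate runs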); details: Fluo4 calcium fluorescence, at 1 µM; hits give high values
# [3] = system: TRPC4 (transient receptor potential cation channel C4 beta), mouse; assay: positive allosteric modulators of mouse TRPC4, confirmation, cell-based, second round, Fluo-4, HEK293 TRPC4beta/mu-opioid, 1 µM (AID 2554); details: DAMGO EC20, Fluo-4 calcium flux, at 1 µM; hits give high values
# [4] = system: TRPC4 beta (transient receptor potential cation channel C4), mouse; assay: positive allosteric modulators of mouse TRPC4, confirmation, cell-based, Fluo-4, HEK293 TRPC4beta/mu-opioid (AID 2555;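 active = primary screen hit whose calcium fluorescence ratio, in both repeats, exceeds the weak agonist control mean by 3 SD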); details: DAMGO EC20, Fluo-4 calcium flux, at 10 µM; hits give high values
# [5] = target: Short transient receptor potential channel 4 (Mus musculus) (UniProt Q9QUQ5); assay: inhibitors of mouse TRPC4 channel, confirmation, cell-based, Fluo4, HEK293 TRPC4beta/mu-opioid (AID 2636;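 active = calcium signal cut by more than 3 SD below the full-agonist control yet still positive, in both repeats and the earlier primary screen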); details: DAMGO, Fluo4 calcium flux, at 10 µM; hits give high values
# Sequence of Short transient receptor potential channel 4 (Mus musculus) (Q9QUQ5 whole entry, looked up): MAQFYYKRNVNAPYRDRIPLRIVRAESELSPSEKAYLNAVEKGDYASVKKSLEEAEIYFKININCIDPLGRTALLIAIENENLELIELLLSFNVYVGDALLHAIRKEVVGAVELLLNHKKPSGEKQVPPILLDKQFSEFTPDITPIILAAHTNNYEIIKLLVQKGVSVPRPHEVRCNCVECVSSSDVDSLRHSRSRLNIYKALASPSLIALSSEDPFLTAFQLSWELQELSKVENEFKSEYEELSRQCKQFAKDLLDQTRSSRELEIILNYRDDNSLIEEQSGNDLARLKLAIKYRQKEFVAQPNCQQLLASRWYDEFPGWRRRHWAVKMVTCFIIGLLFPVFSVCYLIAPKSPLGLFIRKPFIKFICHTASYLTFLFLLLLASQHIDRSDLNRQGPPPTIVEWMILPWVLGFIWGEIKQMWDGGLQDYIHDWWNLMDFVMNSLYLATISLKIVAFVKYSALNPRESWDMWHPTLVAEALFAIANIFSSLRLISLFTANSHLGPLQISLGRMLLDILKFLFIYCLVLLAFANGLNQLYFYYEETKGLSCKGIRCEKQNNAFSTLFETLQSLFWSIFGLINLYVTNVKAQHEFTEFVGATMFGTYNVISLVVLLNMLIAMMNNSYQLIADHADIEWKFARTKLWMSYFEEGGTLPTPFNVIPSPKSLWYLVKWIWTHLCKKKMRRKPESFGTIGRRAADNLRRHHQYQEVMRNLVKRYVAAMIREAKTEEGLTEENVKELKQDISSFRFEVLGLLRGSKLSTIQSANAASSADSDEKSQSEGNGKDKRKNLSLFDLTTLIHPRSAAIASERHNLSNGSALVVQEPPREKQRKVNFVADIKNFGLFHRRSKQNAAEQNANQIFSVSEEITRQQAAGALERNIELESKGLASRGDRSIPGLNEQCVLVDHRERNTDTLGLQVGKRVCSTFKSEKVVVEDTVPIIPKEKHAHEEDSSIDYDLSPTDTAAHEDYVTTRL
# [6] = target: Short transient receptor potential channel 4 (Mus musculus) (UniProt Q9QUQ5); assay: inhibitors of mouse TRPC4 channel, confirmation, cell-based, second round, Fluo4, HEK293 TRPC4beta/mu-opioid, 1 µM (AID 2637;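 active = calcium signal ratio cut to more than 3 SD under the fully stimulated control mean yet still positive, in both repeats and the primary screen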); details: Fluo4 calcium flux, DAMGO, at 1 µM; hits give high values
# [7] = target: Short transient receptor potential channel 4 (Mus musculus) (UniProt Q9QUQ5); assay: mouse TRPC4 channel activators, dose response, cell-based, HEK293 TRPC4/mu-opioid, Fluo-4 calcium (AID 434937;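 active = primary screen activator hit with a dose response curve and TRPC4 channel activation at any tested dose; inactive = no activation, no dose response, or not a primary hit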)
# [8] = target: Short transient receptor potential channel 4 (Mus musculus) (UniProt Q9QUQ5); assay: TRPC4 positive allosteric modulators, dose response, cell-based, HEK293 TRPC4/mu-opioid, Fluo-4 calcium, EC20 DAMGO (AID 434941;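 active = earlier screen potentiator hit that boosts the TRPC4 ion channel at some dose, with a dose response; inactive = no potentiation, no dose response, or not a prior hit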;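 also: calcium entry triggered by an EC20 dose of DAMGO at the co-expressed mu-opioid receptor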)
# [9] = target: Short transient receptor potential channel 4 (Mus musculus) (UniProt Q9QUQ5); assay: mouse TRPC4 channel inhibitors, dose response, cell-based, HEK293 TRPC4/mu-opioid, Fluo-4 calcium (AID 434942;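 active = primary screen inhibitor hit that blocks the TRPC4 channel at some tested dose, yielding a dose curve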)
# [10] = target: Short transient receptor potential channel 6 (Mus musculus) (UniProt Q61143); assay: inhibition of mouse TRPC6 channel, confirmation, selectivity assay for TRPC4 inhibitor project, cell-based, HEK293, membrane potential dye, duplicate (AID 434948;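 active = active in primary screen and both duplicates, each dropping signal beyond three positive-control SD with fluorescence still positive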); details: HEK293 TRPC6, membrane potential dye fluorescence, at 10 µM, stimulated with maximal-effect acetylcholine; hits give high values
# Sequence of Short transient receptor potential channel 6 (Mus musculus) (Q61143 whole entry, looked up): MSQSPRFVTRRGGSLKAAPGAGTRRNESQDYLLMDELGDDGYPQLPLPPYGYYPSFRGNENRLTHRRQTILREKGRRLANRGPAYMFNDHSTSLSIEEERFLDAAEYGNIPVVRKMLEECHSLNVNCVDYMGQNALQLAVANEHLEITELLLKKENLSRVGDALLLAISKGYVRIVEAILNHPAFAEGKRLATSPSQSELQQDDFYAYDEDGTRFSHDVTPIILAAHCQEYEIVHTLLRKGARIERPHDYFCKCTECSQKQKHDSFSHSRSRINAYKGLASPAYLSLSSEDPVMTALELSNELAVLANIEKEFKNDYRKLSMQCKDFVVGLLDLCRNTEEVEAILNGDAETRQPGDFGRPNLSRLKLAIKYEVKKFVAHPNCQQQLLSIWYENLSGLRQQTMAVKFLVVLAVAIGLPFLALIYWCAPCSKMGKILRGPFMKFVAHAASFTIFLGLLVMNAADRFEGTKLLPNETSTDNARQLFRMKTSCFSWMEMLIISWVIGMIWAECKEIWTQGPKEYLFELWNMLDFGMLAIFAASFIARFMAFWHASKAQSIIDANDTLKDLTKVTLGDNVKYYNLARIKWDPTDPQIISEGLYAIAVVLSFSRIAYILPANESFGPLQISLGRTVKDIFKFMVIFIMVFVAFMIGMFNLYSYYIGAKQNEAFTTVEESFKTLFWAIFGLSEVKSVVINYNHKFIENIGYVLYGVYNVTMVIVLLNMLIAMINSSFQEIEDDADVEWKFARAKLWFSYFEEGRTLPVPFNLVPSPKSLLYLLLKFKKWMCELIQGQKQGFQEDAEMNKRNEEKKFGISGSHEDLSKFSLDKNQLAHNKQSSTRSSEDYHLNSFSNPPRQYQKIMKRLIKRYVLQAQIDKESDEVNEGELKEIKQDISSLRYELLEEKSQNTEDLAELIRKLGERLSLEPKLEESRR
# [11] = target: Short transient receptor potential channel 6 (Mus musculus) (UniProt Q61143); assay: activation of mouse TRPC6 channel, confirmation, selectivity assay for TRPC4 activator project, cell-based, HEK293, membrane potential dye, duplicate (AID 434950;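 active = membrane potential signal rise above negative control mean plus 3 SD in both duplicates, also active in the earlier TRPC4 screen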); details: HEK293 TRPC6, membrane potential fluorescence, at 10 µM; hits give high values
# [12] = target: Short transient receptor potential channel 6 (Mus musculus) (UniProt Q61143); assay: TRPC6 potentiation by TRPC4 potentiator hits, confirmation, selectivity assay for TRPC4 potentiator project, HEK293 cells, membrane potential dye, duplicate (AID 434952;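 active = compound raising the membrane signal above positive-control mean plus 3 SD in both repeats, and a primary screen hit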); details: HEK293 TRPC6, membrane potential dye fluorescence, at 10 µM, maximal acetylcholine added after compound; hits give high values
# [13] = target: Short transient receptor potential channel 4 (Mus musculus) (UniProt Q9QUQ5); assay: calcium flux activators in TRPC4/5HT1a cells, counter-screen for TRPC4 activator project, cell-based, second counter screen, HEK293 TRPC4/5HT1a, Fluo-4 (AID 434977;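 active = calcium signal rise above buffer-control mean plus 5 SD in both duplicates, and also a hit in the primary screen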); details: Fluo-4 calcium flux, at 10 µM; hits give high values
# [14] = calcium flux inhibitors in TRPC4/5HT1a cells, confirmation, counter-screen for TRPC4 inhibitor project, cell-based, second counter screen, HEK293 TRPC4/5HT1a, Fluo-4 (AID 434978;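 active = primary screen active whose calcium signal fell more than 3 SD beyond the full-serotonin control mean in both duplicate plates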;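 also: serotonin given first at submaximal then at maximal dose after compound preincubation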); details: Fluo-4 calcium flux, at 10 µM, serotonin added to trigger calcium flux; hits give high values
# [15] = system: TRPC4 (mouse), co-expressed with 5HT1a in HEK293; assay: calcium flux potentiators in TRPC4/5HT1a cells, confirmation, counter-screen for TRPC4 potentiator project, cell-based, second counter screen, HEK293 TRPC4/5HT1a, Fluo-4 (AID 434979;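 active = signal rise over 3 SD above mean of control wells given weak agonist, in both repeats and first screen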); details: Fluo-4 calcium flux, at 10 µM, serotonin added at its EC20 dose; hits give high values
# [16] = calcium flux activation in mu-opioid HEK293 cells, confirmation, counter-screen for TRPC4 activator project, cell-based, HEK293 mu-opioid receptor line (AID 449723;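 active = hit in primary screen, with calcium signal over 5 SD above buffer well mean in both duplicates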;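 also: counter screen cells carry the mu-opioid receptor alone and lack TRPC4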); details: Fluo-4 calcium fluorescence, at 10 µM; hits give high values
# [17] = calcium flux enhancement in mu-opioid HEK293 cells, confirmation, counter-screen for TRPC4 allosteric potentiator project, cell-based, HEK293 mu-opioid receptor line (AID 449724;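 active = calcium signal rise more than 3 SD above the low-dose agonist control mean, in both duplicate plates and the primary screen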); details: Fluo-4 calcium flux, at 10 µM, compound added before EC20 DAMGO stimulus; hits give high values
Structure (SMILES),outcome [1],outcome [2],outcome [3],outcome [4],outcome [5],outcome [6],outcome [7],outcome [8],outcome [9],outcome [10],outcome [11],outcome [12],outcome [13],outcome [14],outcome [15],outcome [16],outcome [17],potentiation [4],potentiation [15],activation [17]
COc1ccccc1CNCc1cc(Br)ccc1OC,inactive,inactive,inactive,inactive,inactive,inactive,inactive,inactive,inactive,inactive,inactive,inactive,inactive,inactive,inactive,inactive,inactive,–,–,–
c1cnc(N2CCN(c3cnccn3)CC2)nc1,inactive,inactive,inactive,inactive,inactive,inactive,inactive,inactive,inactive,inactive,inactive,inactive,inactive,inactive,inactive,inactive,inactive,–,–,–
CCN1C(=O)/C(=C/C=C2\N(CC)c3cc(S(=O)(=O)N(C)C)ccc3N2c2ccccc2)SC1=S,inactive,inactive,inactive,–,inactive,inactive,inactive,inactive,inactive,inactive,inactive,inactive,inactive,inactive,–,inactive,–,13% (active),24.9% (active),996% (active)
O=[N+]([O-])c1ccc(CN2CCN(c3nc4ccccc4s3)CC2)cc1,inactive,inactive,inactive,–,inactive,inactive,inactive,inactive,inactive,inactive,inactive,inactive,inactive,inactive,–,inactive,inactive,7% (active),17.5% (active),–
COC(=O)[C@@]12CCCN1[C@H](c1ccc(-c3ccc(OC)cc3)cc1)[C@@H]1C(=O)N(C)C(=O)[C@@H]12,inactive,inactive,inactive,–,inactive,inactive,inactive,inactive,inactive,inactive,inactive,inactive,inactive,inactive,–,inactive,inactive,32% (active),111% (active),–
NC(N)=NN=C1CCC(c2ccccc2)CC1 (stereo unspecified),inactive,inactive,inactive,inactive,inactive,inactive,inactive,inactive,inactive,inactive,inactive,inactive,inactive,inactive,inactive,inactive,inactive,–,–,–
CSc1ccccc1OC1CCN(Cc2ccccc2)CC1,inactive,inactive,inactive,inactive,inactive,inactive,inactive,inactive,inactive,inactive,inactive,inactive,inactive,inactive,inactive,inactive,inactive,–,–,–
Clc1ccc(Cl)c(OCCCCN2CCNCC2)c1,inactive,inactive,inactive,–,inactive,inactive,inactive,inactive,inactive,inactive,inactive,inactive,inactive,inactive,–,inactive,inactive,13% (active),6.61% (active),–
